# Screening data deposited in PubChem by several laboratories.
# NRP1-CendR mod: NRP-1/CendR interaction modulation; O14786; FAM-RPARPAR peptide binding to NRP-1, fluorescence polarization; inhibition, % at 25 µM; 360,000 compounds, 0.85% hits; AID 602438;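 active means inhibition or corrected inhibition above about 18%, plus a signal ratio from 0.5 to 1.5, limit read from the data, passing the limit was not always enough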
# ADAM17 inh: inhibits human ADAM17; P78536; recombinant ADAM17, EDANS/DABCYL FRET peptide cleavage; inhibition, % at 6.95 µM; 370,000 compounds, 0.83% hits;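 active means inhibition above the mean of compounds lying between control limits plus 3 SD, set per campaign, cut at about 8.5% in these data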;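 further: 0% = DMSO-only wells as the low control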
# ADAM10 inh: inhibits human ADAM10; O14672; recombinant ADAM10, EDANS/DABCYL FRET peptide cleavage, 3 h; inhibition, % at 7 µM; 370,000 compounds, 0.62% hits; AID 720582;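 active means inhibition above a per-campaign cutoff equal to the mean of compounds falling between control-based bounds plus 3 SD, cut at about 20% in these data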;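 further: 0% = DMSO wells while the 100% control is not disclosed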
# APOBEC3A inh: human APOBEC3A DNA deaminase inhibition; P31941; recombinant A3A, FAM/TAMRA ssDNA deamination fluorescence; inhibition, % at 20 µM; 330,000 compounds, 0.41% hits;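 active means at least 40% inhibition at 20 µM here, with at most 30% in a related deaminase screen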;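 further: plate controls were A3A with DMSO for no effect and wells lacking A3A enzyme for full effect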
# Target sequence (P31941 whole entry, looked up): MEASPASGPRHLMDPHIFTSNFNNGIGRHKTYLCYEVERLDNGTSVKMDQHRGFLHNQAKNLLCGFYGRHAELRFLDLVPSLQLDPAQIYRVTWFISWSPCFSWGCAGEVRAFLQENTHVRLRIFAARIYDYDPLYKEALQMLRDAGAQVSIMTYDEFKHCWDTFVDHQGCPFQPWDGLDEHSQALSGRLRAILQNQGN
# A3G deaminase: APOBEC3G (human) deaminase inhibition | Q9HC16 | recombinant A3G, ssDNA deamination FAM/TAMRA fluorescence | inhibition, % at 20 µM | 330,000 compounds, 0.28% hits;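 active means inhibition of at least 40% at 20 µM, with no more than 30% in the related APOBEC3A deaminase screen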;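 further: plate controls were DMSO wells with A3G for no effect and wells lacking A3G enzyme for full effect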
# Target sequence (Q9HC16 whole entry, looked up): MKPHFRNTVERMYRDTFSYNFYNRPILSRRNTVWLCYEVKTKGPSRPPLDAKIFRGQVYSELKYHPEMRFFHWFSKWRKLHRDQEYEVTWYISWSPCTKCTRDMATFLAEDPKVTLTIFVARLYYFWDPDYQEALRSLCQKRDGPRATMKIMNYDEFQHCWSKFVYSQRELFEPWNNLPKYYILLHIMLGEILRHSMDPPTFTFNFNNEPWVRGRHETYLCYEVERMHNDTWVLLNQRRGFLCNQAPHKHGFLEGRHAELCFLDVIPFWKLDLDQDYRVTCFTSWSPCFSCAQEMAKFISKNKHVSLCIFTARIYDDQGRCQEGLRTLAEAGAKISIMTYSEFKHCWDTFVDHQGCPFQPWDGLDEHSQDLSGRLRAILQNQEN
# ADAM10 confirm: confirmation of inhibitors of human ADAM10; AID 743208; ADAM10 QFRET peptide cleavage, EDANS fluorescence; inhibition, % at 6.95 µM; 2,100 compounds, 1% hits; shares compounds with ADAM10 inh;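 active means inhibition above about 20% chosen separately for each screening run, limit read from the data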;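 further: 0% = DMSO wells and 100% = marimastat wells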
# ADAM17 ctr: counter-screen for ADAM10 exosite inhibitors: inhibitors of human ADAM17 | shares compounds with ADAM10 inh | ADAM17 QFRET peptide cleavage, EDANS fluorescence | inhibition, % at 6.95 µM | 2,100 compounds, 0.5% hits | AID 743214;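 active means mean triplicate inhibition above the solvent-only control wells' mean plus 3 SD, cut at about 12% in these data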;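 further: 0% = DMSO wells and 100% = marimastat wells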
# An asterisk follows results filed as active; . = not tested or not shown; ! = repeats disagree. In the library only some 2.4% were active in any assay of this set; here they are far more common.
SMILES,NRP1-CendR mod,ADAM17 inh,ADAM10 inh,APOBEC3A inh,A3G deaminase,ADAM10 confirm,ADAM17 ctr
CCOC(=O)Nc1ccc2c(c1)N(C(=O)OCCN(C)C)c1ccccc1CC2,-5.5,-11.0,51.0*!,-2.4,-4.1,2.3,0.4
C=CCN1c2ccccc2[C@]23C[C@@H](C(=O)OC)N(C(=O)NC4CCCC4)C2=NC(C(=O)OC)=C(C(=O)OC)[C@H]13,4.2,10.2*,21.1*,-3.7,-9.2,3.1,0.8
Nc1c(-c2ccccc2)c(CSc2nc3ccccc3[nH]2)nn1-c1ccc(Cl)cc1,-8.3,4.3,28.5*,.,.,4.5,2.5
Cn1c(=O)c2[nH]c(-c3ccccc3Cl)c(O)c2n(C)c1=O,10.0,0.3,-1.9,-1.6,-7.6,.,.
C=CCN1C(=O)[C@]2(OCCC=C[C@H]2C)c2cc(OC)ccc21,.,-3.2,-18.3,.,.,.,.
CCOC(=O)[C@]12CCCC=C1N(Cc1ccc(OC)cc1)C(=O)[C@@H]2CC(=O)NCCCN1CCCC1=O,.,-3.2,-4.4,.,.,.,.
COc1ccc(CN(C)CC(=O)NC(=O)NC2CCCCC2)cc1,5.7,-3.3,20.9*,-3.8,-7.2,0.3,0.0
C[C@@H](c1ccccc1)N1C[C@@H](COCc2ccccc2)Oc2cc(N3CCC[C@H]3C(N)=O)ccc2S1(=O)=O,7.0,6.9,21.8*,.,.,5.3,1.0
CC(c1ccccc1)N1CC[C@H]2C=CC[C@@H](C(=O)Nc3cccc(Cl)c3)[C@H]2C1=O (some centres undefined),.,-0.6,-0.5,.,.,.,.
CC1(C)C=Cc2c(ccc3c2OC[C@H](c2ccc(O)cc2O)C3)O1,-5.2,8.4,28.0*,-1.1,-8.5,12.6,3.5
Cc1cccc(NC(=O)C2CCCN2S(=O)(=O)c2cccnc2)c1C (centres undefined),.,-0.6,2.0,.,.,.,.
Cc1ccc(C)c(OCCC(=O)Nc2cc(S(=O)(=O)N3CCCCC3)ccc2C)c1,3.4,-0.1,-7.9,-1.7,-5.5,.,.
On1cnnc1-c1ccccc1,9.5,-2.4,-0.1,-7.3,-7.6,.,.
O=C(N[C@@H]1CCC(=O)N(CC[C@H](Oc2ccccc2)c2ccccc2)CC1)OCc1ccccc1,17.4,3.1,20.2*,-2.6,-8.5,5.1,1.8
Nn1c(SCC(=O)NC2CCCCC2)nnc1-c1n[nH]c2c1CCC2,.,-0.5,-8.3,.,.,.,.
Nc1ncccc1OCc1cccc(C(F)(F)F)c1,-1.9,-2.5,-2.5,1.7,-0.4,.,.
O=CN1CCN(C(=O)C2CCN(c3ncnc4c3sc3cccc(F)c34)CC2)CC1,.,-8.8,-34.1,.,.,.,.
CC(C)(C)Nc1scc(-c2ccccc2)[n+]1-c1ccccc1,2.7,-18.1,42.1*,-0.3,1.6,-0.6,-0.2
COC(=O)c1ccc(C=NNC(=O)c2cc(-c3ccc(C)c(C)c3)n[nH]2)cc1,.,2.9,4.5,.,.,.,.
C#CCN1C(=O)[C@]2(OCCC=C[C@H]2C)c2cc(OC)ccc21,.,-6.0,-14.0,.,.,.,.
COC(=O)c1cccc(OC[C@@H](O)CN2CCC(C(O)(c3ccccc3)c3ccccc3)CC2)c1,.,6.9,2.4,.,.,.,.
COC(=O)[C@]1(CNC(=O)NCCc2ccc(OC)c(OC)c2)CC(=O)N(C)[C@@H]1c1ccccc1,.,4.8,5.9,.,.,.,.
S=c1nc(-c2cc(Cl)cc(Cl)c2)[nH][nH]1,5.0,4.8,6.0,-3.1,-13.4,.,.
COCCOC(=O)C1=C(C)NC(C)=C(C(=O)OC(C)C)C1c1cccc([N+](=O)[O-])c1 (centres undefined),0.9,3.3,22.3*!,-1.3,-3.0,1.0,0.2
O=C1/C(=C/c2cccs2)N=C(c2cccs2)N1Nc1ccccc1,9.5,4.6,25.5*,-0.5,-4.2,8.4,2.1
SMILES,NRP1-CendR mod,ADAM17 inh,ADAM10 inh,APOBEC3A inh,A3G deaminase,ADAM10 confirm,ADAM17 ctr
CCc1ccccc1NC(=O)NNC(=O)c1ccc2ccccc2c1O,3.4,-21.6,-61.7,-4.1,-6.3,.,.
Cc1ccc(-c2cc(-c3nnc(SCC(=O)Nc4nccs4)n3N)[nH]n2)cc1,.,-1.1,-7.8,.,.,.,.
Cc1ccc(-n2c(SCC(=O)NCC3CCCO3)nc3ccccc3c2=O)cc1C (centres undefined),14.5,0.1,-1.6,-4.3,-8.1,.,.
Nc1ccc(Br)c2c1C(=O)c1ccccc1C2=O,.,.,.,7.6,8.1,.,.
COC[C@H]1CCCN1c1ccc2c(c1)O[C@@H]1CCN(C1)S2(=O)=O,.,-6.9,0.1,.,.,.,.
N#Cc1ccc(CN(Nc2ccccc2)c2ccccc2)cc1,4.0,7.5,26.5*,.,.,4.5,2.1
COc1ccc(C(C)(O)c2nc(-c3cccc(F)c3)cs2)cc1 (centres undefined),19.3,4.6,21.7*,.,.,2.8,0.4
Cc1ccccc1Cn1ccc(NC(=O)c2cnn3c2NC(c2ccccc2)CC3C(F)(F)F)n1 (centres undefined),-1.2,5.3,20.5*,3.9,0.0,3.6,0.9
OC1(c2ccccc2Cl)NN=C2CCCCCN21 (centres undefined),3.0,-3.5,-2.9,-2.8,-7.1,.,.
O=C(COC(=O)c1ccco1)Nc1ccc([N+](=O)[O-])cc1Cl,-6.2,-3.4,-8.8,0.7,-0.6,.,.
CC(C)(C)CC(C)(C)NC(=O)CSCC(=O)Nc1ccc2ccccc2c1,0.7,6.0,24.8*,4.7,1.1,2.3,1.1
O=c1c2ccccc2sn1-c1cc(S(=O)(=O)N2CCOCC2)ccc1N1CCCC1,-6.7,1.4,-13.3,1.0,36.0,.,.
CSc1ccccc1NC(=O)C(=O)c1c[nH]c2ccccc12,0.3,6.0,22.3*,8.4,-5.7,7.4,1.7
CCNc1nc(SC(C)C(=O)OC)nc(N(C)C)n1 (centres undefined),-6.5,-5.5,-8.8,1.5,-4.2,.,.
Cc1cccc(N2CCN(S(=O)(=O)c3ccc4c(c3)NC(=O)CS4)CC2)c1C,6.9,7.9,23.2*,0.0,18.0,8.3,2.0
Cc1ccc(S[C@@H](CCN2CC[C@H](NC(=O)OCc3ccccc3)CCC2=O)c2ccccc2)cc1,9.8,3.0,11.6,-4.0,-8.8,.,.
FC(F)(F)c1ccc(-c2nc(=S)[nH][nH]2)cc1,-3.6,2.8,25.4*,-1.8,-6.8,0.9,1.6
CCCCNS(=O)(=O)/C=C/c1ccccc1CCNC(=O)OC(C)(C)C,.,-3.7,-1.7,.,.,.,.
